# C diff growth – blocks growth of Clostridium difficile; AID 1259249; growth activity, negative = inhibition, % at 16 µg/mL (by protocol); 86,000 tested, 0.25% active; Clostridium difficile clinical isolate growth, OD600, 24 h; active compounds read low;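 active = mean growth activity at or below -80% and every replicate also at or below -80%; inconclusive = mean at or below -80% but some replicate above -80%; inactive = mean growth activity above -80%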;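 note: 0% = DMSO wells and -100% = levofloxacin 16 µg/mL wells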
# Pf Dd2 inh – inhibitors of Plasmodium falciparum Dd2 growth; P. falciparum Dd2 growth, SYBR Green, 72 h; active compounds read low; activity change, % at 10 µM; 94,000 tested, 2.3% active; AID 1159554; in the data active = activity change below about -80%; inconclusive = no clear call, values can overlap the other calls
# Numbers without * were called inactive; ? = inconclusive; nt = no result shown; ! = a repeat was not active. The list is not random: actives were taken first. Their share in the collection is about 2.4%.
SMILES,C diff growth,Pf Dd2 inh
Cc1ccc(S(=O)(=O)Nc2ccc3c(c2)C(=O)N([C@H](C)CO)C[C@H](C)[C@@H](CN(C)C(=O)Nc2c(C)noc2C)OCCCC[C@H](C)O3)cc1,0,14
CCC(=O)N1[C@@H](CO)[C@@H](c2ccccc2)C12CN(C(=O)NC1CCCC1)C2,0,1
COc1ccc2c3c([nH]c2c1)[C@@H](CO)N(Cc1ccc(Cl)cc1)CC31CCN(Cc2nccs2)CC1,-5,-88*
COc1ccc(NC(=O)Nc2ccc3c(c2)C(=O)N([C@H](C)CO)C[C@H](C)[C@H](CN(C)Cc2ccc(C(F)(F)F)cc2)OCCCC[C@@H](C)O3)cc1,12,-25
COc1ccc2c3c(n(C)c2c1)[C@H](CO)N(C(=O)c1ccccc1)CC31CCN(C(=O)c2ccccc2)CC1,-8,-88*
C[C@@H]1CCCCO[C@H](CN(C)Cc2ccc(C(F)(F)F)cc2)[C@H](C)CN([C@H](C)CO)C(=O)c2cc(NC(=O)Nc3ccccc3)ccc2O1,1,-74
C[C@@H]1CCCCO[C@@H](CN(C)C(=O)Nc2ccc(C(F)(F)F)cc2)[C@H](C)CN([C@@H](C)CO)C(=O)c2cc(NC(=O)c3ccccc3)ccc2O1,0,-19
C[C@@H]1CN([C@H](C)CO)S(=O)(=O)c2ccc(C#CCN(C)C)cc2O[C@H]1CN(C)C,0,9
COc1ccc(NC(=O)Nc2ccc3c(c2)C(=O)N([C@H](C)CO)C[C@H](C)[C@H](CN(C)S(=O)(=O)c2ccc(C)cc2)OCCCC[C@@H](C)O3)cc1,nt,-88*
Cc1ccc(S(=O)(=O)Nc2ccc3c(c2)CC(=O)N([C@@H](C)CO)C[C@H](C)[C@@H](CN(C)Cc2ccc(C(=O)Nc4ccccc4N)cc2)O3)cc1,1,-85*
COc1ccc(CN(C)C[C@H]2Oc3ccc(NC(=O)Cn4cnnn4)cc3C(=O)N([C@@H](C)CO)C[C@@H]2C)cc1,-3,0
COc1ccc(CN(C)C[C@@H]2OCCCC[C@@H](C)Oc3ccc(NC(=O)Nc4ccc(C(F)(F)F)cc4)cc3C(=O)N([C@H](C)CO)C[C@@H]2C)cc1,0,37
Cc1ccc(-c2ccc([C@H]3[C@H](CO)N4C(=O)CN(C(=O)c5cccnc5)C[C@@H]34)cc2)cc1,44,22
O=C(C1CCCC1)N1CC(=O)N2[C@H](CO)[C@H](c3ccc(-c4cccnc4)cc3)[C@H]2C1,-6,-90*
COc1ccccc1S(=O)(=O)N(C)C[C@@H]1OCc2ccccc2-c2c(n(C)c3ccccc23)C(=O)N([C@H](C)CO)C[C@H]1C,0,-70
C[C@@H]1CCCCO[C@@H](CN(C)Cc2ccc(C(F)(F)F)cc2)[C@@H](C)CN([C@@H](C)CO)C(=O)c2cc(NC(=O)Nc3ccc(C(F)(F)F)cc3)ccc2O1,7,-24
C[C@@H]1CCCCO[C@@H](CN(C)C(=O)Nc2ccc(C(F)(F)F)cc2)[C@H](C)CN([C@@H](C)CO)C(=O)c2cc(NC(=O)Cc3ccccc3)ccc2O1,3,-46
Cc1cccc(S(=O)(=O)N2CC[C@@H]3[C@H](CO)N(C)c4ccc(C#Cc5ccc(F)cc5)cc4[C@@H]32)c1,-98*,-72
COc1ccc(S(=O)(=O)Nc2ccc3c(c2)C(=O)N([C@@H](C)CO)C[C@H](C)[C@@H](CN(C)C(=O)Nc2ccc(C(F)(F)F)cc2)OCCCC[C@@H](C)O3)cc1,-6,-84*
C[C@@H]1CN([C@H](C)CO)C(=O)c2cc(NS(=O)(=O)c3cccs3)ccc2O[C@@H](C)CCCCO[C@@H]1CN(C)S(C)(=O)=O,-2,-2
C[C@H](CO)N1C[C@H](C)[C@@H](CN(C)C(=O)C2CCCCC2)OCCCC[C@H](C)Oc2ccc(NC(=O)Nc3ccc(F)cc3)cc2C1=O,-1,1
COc1ccc2c3c([nH]c2c1)[C@@H](CO)N(S(=O)(=O)c1cn(C)cn1)CC31CN(CC2CCOCC2)C1,1,29
COc1ccc2c3c(n(C)c2c1)[C@H](CO)N(C(=O)C1CCC1)CC31CCN(C(=O)CN(C)C)CC1,1,-82*
Cc1ccc(S(=O)(=O)Nc2ccc3c(c2)C(=O)N([C@@H](C)CO)C[C@@H](C)[C@H](CN(C)S(=O)(=O)c2ccc(Cl)cc2)OCCCC[C@@H](C)O3)cc1,-1,-43
C[C@@H]1CN([C@@H](C)CO)C(=O)c2cccc(NC(=O)c3cnccn3)c2O[C@@H]1CN(C)Cc1ccc(Cl)c(Cl)c1,7,-58
SMILES,C diff growth,Pf Dd2 inh
C[C@@H]1CN([C@@H](C)CO)C(=O)c2cc(NC(=O)Nc3ccc(C(F)(F)F)cc3)ccc2O[C@@H](C)CCCCO[C@H]1CN(C)C(=O)C1CCCCC1,1,-68
COc1ccc(CN2CC3(CCN(C(C)=O)CC3)c3c(n(C)c4cc(OC)ccc34)[C@H]2CO)cc1,nt,72
COc1ccc(CN(C)C[C@@H]2Oc3c(NC(=O)c4ccc(-c5nccs5)cc4)cccc3C(=O)N([C@@H](C)CO)C[C@H]2C)cc1,-16,-90*
O=C(C[C@H]1CC[C@H]2[C@@H](COC[C@@H](O)CN2C(=O)Nc2ccc(C(F)(F)F)cc2)O1)NCC1CCCCC1,-101*!,-4
CCCC#Cc1ccc2c(c1)O[C@@H](CN(C)C(=O)c1ccccc1F)[C@H](C)CN([C@@H](C)CO)S2(=O)=O,6,-81*
CCCN(C)C[C@@H]1OCCCC[C@H](C)Oc2ccc(NC(=O)Nc3cccc4ccccc34)cc2C(=O)N([C@H](C)CO)C[C@@H]1C,34,-88*
COc1cccc(C#Cc2ccc3c(c2)O[C@H](CN(C)C(=O)c2ccccn2)[C@@H](C)CN([C@@H](C)CO)S3(=O)=O)c1,4,-78
C[C@@H]1CN([C@H](C)CO)C(=O)c2c(c3ccccc3n2C)-c2ccccc2CO[C@@H]1CN(C)S(=O)(=O)c1cccc(F)c1,5,-69
O=C(CC1CC1)Nc1ccc2c(c1)[C@H]1C[C@H](CC(=O)NC3CCCCC3)O[C@@H](CO)[C@H]1O2,2,1
Cc1ccc(S(=O)(=O)Nc2ccc3c(c2)CC(=O)N([C@H](C)CO)C[C@@H](C)[C@@H](CN(C)Cc2ccc(C(=O)Nc4ccccc4N)cc2)O3)cc1,2,-86*
COc1ccc(S(=O)(=O)N(C)C[C@H]2Oc3ccc(NS(=O)(=O)c4ccccc4)cc3C(=O)N([C@@H](C)CO)C[C@H]2C)cc1,1,13
COc1ccccc1C#Cc1ccc2c(c1)[C@@H]1[C@@H](CCN1C(=O)c1ccncc1)[C@@H](CO)N2,-95*,-45
COc1ccc(C#Cc2ccc3c(c2)[C@H]2[C@H](CCN2C(=O)C2CCC2)[C@@H](CO)N3)cc1,-3,-86*
C[C@@H]1CN([C@H](C)CO)C(=O)c2cccc(NC(=O)CCCCCC(=O)Nc3ccccc3N)c2O[C@H]1CN(C)CC1CC1,-4,-75
Cc1ccc(-c2ccc3c(c2)O[C@H](CN(C)Cc2ccncc2)[C@H](C)CN([C@@H](C)CO)S3(=O)=O)cc1,-9,-12

# Screens: PubChem, Broad Institute
